# Measurements reported in the supplement of paper PMC4466140.
# Experiments:
# Assay in all cases: SPOT peptide array binding signal intensity (averaged, normalized) (arbitrary units (background-subtracted, floor 0; scale differs between SH3 domains)); higher = stronger binding of the SH3 domain to the peptide
# AgAbp1 = target: AgAbp1
# In short: (§1)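 The binding signal is the normalized, background-subtracted spot intensity averaged over replicates; its arbitrary units differ between domains. It was obtained by incubating 10 μg/ml GST-fused SH3 domains from four yeast species overnight at 4°C in TBS-based blocking buffer on cellulose membranes with synthetic 15-mer peptides, cysteines replaced by serines, then detecting with anti-GST antibody, HRP anti-mouse secondary and luminol.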
# AgBbc1 = target: AgBbc1
# In short: as §1
# AgBem1-D1 = target: AgBem1-D1
# In short: as §1
# AgBzz1-D1 = target: AgBzz1-D1
# In short: as §1
# AgBzz1-D2 = target: AgBzz1-D2
# In short: as §1
# AgCyk3 = target: AgCyk3
# In short: as §1
# AgFus1 = target: AgFus1
# In short: as §1
# AgHof1 = target: AgHof1
# In short: as §1
# AgHse1 = target: AgHse1
# In short: as §1
# AgLsb1 = target: AgLsb1
# In short: as §1
# AgLsb4 = target: AgLsb4
# In short: as §1
# AgMyo5 = target: AgMyo5
# In short: as §1
# AgNbp2 = target: AgNbp2
# In short: as §1
# AgRvs167 = target: AgRvs167
# In short: as §1
# AgSho1 = target: AgSho1
# In short: as §1
# AgSla1-D1-D2 = target: AgSla1-D1-D2
# In short: as §1
# AgSla1-D3 = target: AgSla1-D3
# In short: as §1
# CaAbp1-D1 = target: CaAbp1-D1
# In short: as §1
# CaAbp1-D2 = target: CaAbp1-D2
# In short: as §1
# CaBbc1 = target: CaBbc1
# In short: as §1
# CaBem1-D1 = target: CaBem1-D1
# In short: as §1
# CaBzz1-D1 = target: CaBzz1-D1
# In short: as §1
# CaBzz1-D2 = target: CaBzz1-D2
# In short: as §1
# CaCyk3 = target: CaCyk3
# In short: as §1
# CaFus1 = target: CaFus1
# In short: as §1
# CaHof1 = target: CaHof1
# In short: as §1
# CaHse1 = target: CaHse1
# In short: as §1
# CaLsb1 = target: CaLsb1
# In short: as §1
# CaLsb4 = target: CaLsb4
# In short: as §1
# CaMyo5 = target: CaMyo5
# In short: as §1
# CaNbp2 = target: CaNbp2
# In short: as §1
# CaRvs167 = target: CaRvs167
# In short: as §1
# CaRvs167-3 = target: CaRvs167-3
# In short: as §1
# CaSho1 = target: CaSho1
# In short: as §1
# CaSla1-D1-D2 = target: CaSla1-D1-D2
# In short: as §1
# CaSla1-D3 = target: CaSla1-D3
# In short: as §1
# ScAbp1 = target: ScAbp1
# In short: as §1
# ScBbc1 = target: ScBbc1
# In short: as §1
# ScBem1-D1 = target: ScBem1-D1
# In short: as §1
# ScBzz1-D1 = target: ScBzz1-D1
# In short: as §1
# ScBzz1-D2 = target: ScBzz1-D2
# In short: as §1
# ScCyk3 = target: ScCyk3
# In short: as §1
# ScFus1 = target: ScFus1
# In short: as §1
# ScHof1 = target: ScHof1
# In short: as §1
# ScHse1 = target: ScHse1
# In short: as §1
# ScLsb1 = target: ScLsb1
# In short: as §1
# ScLsb2 = target: ScLsb2
# In short: as §1
# ScLsb3 = target: ScLsb3
# In short: as §1
# ScLsb4 = target: ScLsb4
# In short: as §1
# ScMyo3 = target: ScMyo3
# In short: as §1
# ScMyo5 = target: ScMyo5
# In short: as §1
# ScNbp2 = target: ScNbp2
# In short: as §1
# ScPex13 = target: ScPex13
# In short: as §1
# ScRvs167 = target: ScRvs167
# In short: as §1
# ScSho1 = target: ScSho1
# In short: as §1
# ScSla1-D1-D2 = target: ScSla1-D1-D2
# In short: as §1
# ScSla1-D3 = target: ScSla1-D3
# In short: as §1
# SpAbp1-D1 = target: SpAbp1-D1
# In short: as §1
# SpBbc1 = target: SpBbc1
# In short: as §1
# SpBzz1-D1 = target: SpBzz1-D1
# In short: as §1
# SpBzz1-D2 = target: SpBzz1-D2
# In short: as §1
# SpCyk3 = target: SpCyk3
# In short: as §1
# SpHof1 = target: SpHof1
# In short: as §1
# SpHof1-2 = target: SpHof1-2
# In short: as §1
# SpHof1-3 = target: SpHof1-3
# In short: as §1
# SpHse1 = target: SpHse1
# In short: as §1
# SpLsb1 = target: SpLsb1
# In short: as §1
# SpLsb4 = target: SpLsb4
# In short: as §1
# SpMyo1 = target: SpMyo1
# In short: as §1
# SpNbp2 = target: SpNbp2
# In short: as §1
# SpPex13 = target: SpPex13
# In short: as §1
# SpRvs167 = target: SpRvs167
# In short: as §1
# SpSla1-D1-D2 = target: SpSla1-D1-D2
# In short: as §1
# SpSla1-D3 = target: SpSla1-D3
# In short: as §1
binder,measurement,setting,value
EREKALPPIPFTTTL,SPOT peptide array binding signal intensity,AgAbp1,≤ 0
same,SPOT peptide array binding signal intensity,AgBbc1,≤ 0
same,SPOT peptide array binding signal intensity,AgBem1-D1,71
same,SPOT peptide array binding signal intensity,AgBzz1-D1,13
same,SPOT peptide array binding signal intensity,AgBzz1-D2,≤ 0
same,SPOT peptide array binding signal intensity,AgCyk3,2
same,SPOT peptide array binding signal intensity,AgFus1,5
same,SPOT peptide array binding signal intensity,AgHof1,132
same,SPOT peptide array binding signal intensity,AgHse1,0.5
same,SPOT peptide array binding signal intensity,AgLsb1,18
same,SPOT peptide array binding signal intensity,AgLsb4,3.5
same,SPOT peptide array binding signal intensity,AgMyo5,≤ 0
same,SPOT peptide array binding signal intensity,AgNbp2,≤ 0
same,SPOT peptide array binding signal intensity,AgRvs167,0.333
same,SPOT peptide array binding signal intensity,AgSho1,5670
same,SPOT peptide array binding signal intensity,AgSla1-D1-D2,≤ 0
same,SPOT peptide array binding signal intensity,AgSla1-D3,≤ 0
same,SPOT peptide array binding signal intensity,CaAbp1-D1,≤ 0
same,SPOT peptide array binding signal intensity,CaAbp1-D2,≤ 0
same,SPOT peptide array binding signal intensity,CaBbc1,≤ 0
same,SPOT peptide array binding signal intensity,CaBem1-D1,1.5
same,SPOT peptide array binding signal intensity,CaBzz1-D1,≤ 0
same,SPOT peptide array binding signal intensity,CaBzz1-D2,1.53e-05
same,SPOT peptide array binding signal intensity,CaCyk3,≤ 0
same,SPOT peptide array binding signal intensity,CaFus1,125
same,SPOT peptide array binding signal intensity,CaHof1,3
same,SPOT peptide array binding signal intensity,CaHse1,30
same,SPOT peptide array binding signal intensity,CaLsb1,0.5
same,SPOT peptide array binding signal intensity,CaLsb4,≤ 0
same,SPOT peptide array binding signal intensity,CaMyo5,0.5
same,SPOT peptide array binding signal intensity,CaNbp2,≤ 0
same,SPOT peptide array binding signal intensity,CaRvs167,2.67
same,SPOT peptide array binding signal intensity,CaRvs167-3,1
same,SPOT peptide array binding signal intensity,CaSho1,4810
same,SPOT peptide array binding signal intensity,CaSla1-D1-D2,≤ 0
same,SPOT peptide array binding signal intensity,CaSla1-D3,0.5
same,SPOT peptide array binding signal intensity,ScAbp1,≤ 0
same,SPOT peptide array binding signal intensity,ScBbc1,1
same,SPOT peptide array binding signal intensity,ScBem1-D1,≤ 0
same,SPOT peptide array binding signal intensity,ScBzz1-D1,≤ 0
same,SPOT peptide array binding signal intensity,ScBzz1-D2,2
same,SPOT peptide array binding signal intensity,ScCyk3,5
same,SPOT peptide array binding signal intensity,ScFus1,2
same,SPOT peptide array binding signal intensity,ScHof1,66
same,SPOT peptide array binding signal intensity,ScHse1,≤ 0
same,SPOT peptide array binding signal intensity,ScLsb1,≤ 0
same,SPOT peptide array binding signal intensity,ScLsb2,≤ 0
same,SPOT peptide array binding signal intensity,ScLsb3,≤ 0
same,SPOT peptide array binding signal intensity,ScLsb4,0.5
same,SPOT peptide array binding signal intensity,ScMyo3,≤ 0
same,SPOT peptide array binding signal intensity,ScMyo5,≤ 0
same,SPOT peptide array binding signal intensity,ScNbp2,≤ 0
same,SPOT peptide array binding signal intensity,ScPex13,86.8
same,SPOT peptide array binding signal intensity,ScRvs167,3.5
same,SPOT peptide array binding signal intensity,ScSho1,7050
same,SPOT peptide array binding signal intensity,ScSla1-D1-D2,≤ 0
same,SPOT peptide array binding signal intensity,ScSla1-D3,≤ 0
same,SPOT peptide array binding signal intensity,SpAbp1-D1,≤ 0
same,SPOT peptide array binding signal intensity,SpBbc1,≤ 0
same,SPOT peptide array binding signal intensity,SpBzz1-D1,61
same,SPOT peptide array binding signal intensity,SpBzz1-D2,≤ 0
same,SPOT peptide array binding signal intensity,SpCyk3,3.5
same,SPOT peptide array binding signal intensity,SpHof1,1190
same,SPOT peptide array binding signal intensity,SpHof1-2,1870
same,SPOT peptide array binding signal intensity,SpHof1-3,3060
same,SPOT peptide array binding signal intensity,SpHse1,29.2
same,SPOT peptide array binding signal intensity,SpLsb1,≤ 0
same,SPOT peptide array binding signal intensity,SpLsb4,7
same,SPOT peptide array binding signal intensity,SpMyo1,32.5
same,SPOT peptide array binding signal intensity,SpNbp2,≤ 0
same,SPOT peptide array binding signal intensity,SpPex13,1
same,SPOT peptide array binding signal intensity,SpRvs167,38.7
same,SPOT peptide array binding signal intensity,SpSla1-D1-D2,9
same,SPOT peptide array binding signal intensity,SpSla1-D3,0.5
DDEDVPPQLPTRTKS,SPOT peptide array binding signal intensity,AgAbp1,≤ 0
same,SPOT peptide array binding signal intensity,AgBbc1,14.5
same,SPOT peptide array binding signal intensity,AgBem1-D1,1
same,SPOT peptide array binding signal intensity,AgBzz1-D1,28
same,SPOT peptide array binding signal intensity,AgBzz1-D2,11.5
same,SPOT peptide array binding signal intensity,AgCyk3,≤ 0
same,SPOT peptide array binding signal intensity,AgFus1,6.5
same,SPOT peptide array binding signal intensity,AgHof1,28
same,SPOT peptide array binding signal intensity,AgHse1,17
same,SPOT peptide array binding signal intensity,AgLsb1,14
same,SPOT peptide array binding signal intensity,AgLsb4,6150
same,SPOT peptide array binding signal intensity,AgMyo5,1.75
same,SPOT peptide array binding signal intensity,AgNbp2,≤ 0
same,SPOT peptide array binding signal intensity,AgRvs167,53.2
same,SPOT peptide array binding signal intensity,AgSho1,10
same,SPOT peptide array binding signal intensity,AgSla1-D1-D2,≤ 0
same,SPOT peptide array binding signal intensity,AgSla1-D3,≤ 0
same,SPOT peptide array binding signal intensity,CaAbp1-D1,≤ 0
same,SPOT peptide array binding signal intensity,CaAbp1-D2,≤ 0
same,SPOT peptide array binding signal intensity,CaBbc1,45
same,SPOT peptide array binding signal intensity,CaBem1-D1,9.5
same,SPOT peptide array binding signal intensity,CaBzz1-D1,≤ 0
same,SPOT peptide array binding signal intensity,CaBzz1-D2,≤ 0
same,SPOT peptide array binding signal intensity,CaCyk3,3
same,SPOT peptide array binding signal intensity,CaFus1,78
same,SPOT peptide array binding signal intensity,CaHof1,7.5
same,SPOT peptide array binding signal intensity,CaHse1,27
same,SPOT peptide array binding signal intensity,CaLsb1,6.5
same,SPOT peptide array binding signal intensity,CaLsb4,6780
same,SPOT peptide array binding signal intensity,CaMyo5,2
